Assay outcomes from PubChem BioAssay.
NPC1 prom act: activators of NPC1 promoter. Huh7 NPC1 promoter luciferase reporter, 24 h. Potency, µM (series often up to 9.22 µM), for the others: at the highest dose activation, actives largely listed as activators. actives 2.4% (n = 320,000); note: % of control where 0% means no effect; nearly all actives have a fitted effect of over 60% in size
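Luminescence from an NPC1 promoter-driven luciferase reporter in stably transfected Huh7 cells was measured after 24 h compound treatment at 37 °C, followed by 10 min ambient incubation with luciferase detection reagent.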
ELG1 genotoxic: genotoxicity induction in ELG1-luciferase HEK293T cells; HEK293T ELG1-luciferase reporter, luminescence, 16 h; Potency, µM (top dose mostly 46 µM), without a hit: at the highest dose activity change, positive = activation, actives largely listed as activators; actives 1.3% (n = 330,000); note: % of control where 0% means no effect; nearly all actives have a fitted effect of over 60% in size
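Screening used a luciferase reporter fused to human ELG1 in HEK293T cells. Luminescence was read on a CCD plate imager after 16 hr exposure and 30 min ONE-Glo incubation.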
p53 reactivation: mutant p53 re-activation in reporter cells; H1299 p53-A138V BP100-luciferase reporter, luminescence, 24 h; actives 0.063% (n = 320,000); AID 504706; Potency, µM (series often up to 92.2 µM), for the others: at the highest dose activity change, positive = activation, usual class: activators; note: % of control where 0% means no effect; nearly all actives have a fitted effect of over 45% in size
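H1299 (p53-null), stable ts p53-A138V + BP100-Luc; 1000 cells/well, Opti-MEM/10% FBS; cpd 4 pt, 1:5; 24 h, 37 deg C, 5% CO2; detection reagent 10 min RT; luminescence.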
FLuc counter: firefly luciferase modulation, counter-screen for miR-21 project. P08659. purified FLuc, Km substrates, luminescence inhibition. Potency, µM (highest dose often 57.5 µM), without a hit: at the top dose activity change, negative = inhibition, most hits filed as inhibitors. actives 6.9% (n = 360,000). AID 588342;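 note: plate controls were vehicle for no effect and reference inhibitor for full effect; nearly all actives have a fitted effect of over 55% in size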
Target sequence (P08659 whole entry, looked up): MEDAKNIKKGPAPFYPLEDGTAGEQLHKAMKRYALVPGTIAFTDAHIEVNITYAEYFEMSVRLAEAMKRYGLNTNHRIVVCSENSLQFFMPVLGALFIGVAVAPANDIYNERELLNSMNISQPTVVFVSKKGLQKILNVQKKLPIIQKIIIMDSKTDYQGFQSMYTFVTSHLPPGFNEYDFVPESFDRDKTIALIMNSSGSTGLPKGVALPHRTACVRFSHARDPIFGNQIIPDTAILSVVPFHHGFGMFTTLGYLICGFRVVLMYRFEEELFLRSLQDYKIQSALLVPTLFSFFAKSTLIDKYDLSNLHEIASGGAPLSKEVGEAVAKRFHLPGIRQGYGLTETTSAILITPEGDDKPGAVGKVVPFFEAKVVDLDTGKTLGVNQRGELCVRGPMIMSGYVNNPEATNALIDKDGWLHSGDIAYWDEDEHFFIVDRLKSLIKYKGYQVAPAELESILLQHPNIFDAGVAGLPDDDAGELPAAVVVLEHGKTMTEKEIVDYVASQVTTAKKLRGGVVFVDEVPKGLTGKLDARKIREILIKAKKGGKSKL
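Purified P. pyralis luciferase (10nM final) with 10uM D-luciferin and 10uM ATP (Km levels) in 50mM Tris acetate pH 7.5, 10mM Mg acetate, 0.01% Tween-20, 0.05% BSA; qHTS 6-point titration, ~60 µM downward; luminescence read.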
Rab9 prom act: activators of Rab9 promoter; Huh7 Rab9 promoter-luciferase reporter, luminescence, 24 h; AID 485297; Potency, µM (top dose mostly 9.22 µM), without a hit: top-dose activation, negative = inhibition, most hits filed as activators; actives 2.8% (n = 320,000); note: % of control where 0% means no effect; nearly all actives have a fitted effect of over 60% in size
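Luminescence read-out: Huh7 cells stably expressing Rab9-luciferase, treated 24 h with compound at 37 °C, then lysed with luciferase reagent for 10 min at ambient before reading.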
SMN2 splice up: increases expression of the SMN2 splice variant; HEK293 SMN2-luciferase splicing reporter, luminescence, 30-36 h; Potency, µM (top dose mostly 46.1 µM), inactives show top-dose activity change, positive = activation, hits mostly activators; actives 2.8% (n = 210,000); note: % of control where 0% means no effect; nearly all actives have a fitted effect of over 55% in size
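HEK293 cells carry an SMN2 minigene-luciferase reporter in which exon 7 inclusion puts luciferase in frame. Cells were seeded at 2000 cells/well, attached for 10-12 hours, then exposed to compounds for 30-36 hours at 37C before ONE-Glo luminescence.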
An asterisk follows results filed as active; ? = inconclusive; nt = not tested or not shown; [ ] = another dose, or the depositor's remark. Sampled rows, rich in hits. Any-hit rate of the full collection: about 7.3%. Calls come from the whole dose curve; as a rule, active = well fitted curve in the direction sought with a large enough effect; inconclusive = small, poorly fitted or top-dose-only effect, or another doubt; inactive = no such curve, though single readings can be large; an effect the other way counts as inactive or inconclusive. Potency is the fitted concentration of half-maximal effect.

SMILES	NPC1 prom act	ELG1 genotoxic	p53 reactivation	FLuc counter	Rab9 prom act	SMN2 splice up
Cc1c(C(=O)NC2CCC(C)CC2)oc2ccccc12 (configuration not stated)	3.2µM*	?	?	9.5µM*	2.8µM*	nt
COc1ccc(CC(=O)NCc2ccc3c(c2)CCN3C(C)=O)cc1	nt	nt	nt	4%	nt	nt
C=C(C)C(=O)/C=C/c1ccc(C(F)(F)F)cc1	nt	nt	nt	nt	nt	-3%
CCC(C(=O)Nc1ccc(C(C)=O)cc1)n1c(C)c2cnn(-c3ccccc3)c(=O)c2c1C (configuration not stated)	nt	nt	nt	-3%	nt	15%
CCOc1ccc(CNCc2c(C(=O)O)n(Cc3ccccc3C)c3cc(OC)ccc23)cc1OC	nt	nt	nt	-8%	nt	nt
Cc1nn(Cc2ccccc2Cl)c2sc(C(=O)NC(C)(C)C)cc12	4%	3%	-5%	2%	-19%	-38%
O=C(Nc1ccc2[nH]c(=O)[nH]c2c1)Nc1ccc(F)cc1F	-1%	1%	4%	-4%	1%	nt
O=C(CSc1nc2ccccc2o1)Nc1ccccc1	3%	21µM*	26%	?	-1%	23%
COc1ccc(Nc2nc(Cl)nc(Nc3ccc(OC)cc3)n2)cc1	0%	-14%	2%	5%	2%	-45%
CCN(C(=O)C1=COCCO1)c1nc2c(C)cccc2s1	29%	21µM*	11%	15µM*	?	nt
COc1cccc(CC(=O)Nc2ccc(-c3nc4ccccc4s3)cc2)c1	nt	nt	nt	6µM*	nt	nt
C(=C\c1nc(N2CCCCCC2)c2ccccc2n1)/c1ccccc1	-1%	0%	?	8.5µM*	7%	nt
O=C(Nc1ccc(Cl)c(Cl)c1)C1=Cc2ccccc2OC1	?	?	?	11µM*	2.5µM*	?
COc1ccc(NC(=O)c2ccco2)cc1NC(=O)c1ccc(OC(C)C)cc1	nt	nt	nt	?	nt	4%
COc1ccc(/C=C2\SC(=S)N(CCCC(=O)N3CCN(C)CC3)C2=O)cc1	-4%	1%	10%	15µM*	-11%	nt
O=C(CS(=O)(=O)c1cccc2nsnc12)Nc1cc(F)ccc1F	nt	nt	nt	-2%	nt	nt
CCCCCN(C(=O)CCC(=O)OCC(=O)c1ccc(CCC)cc1)c1c(N)n(CCCC)c(=O)[nH]c1=O	1%	-6%	-2%	2.7µM*	-1%	nt
Cc1ccc(Cl)cc1NC(=O)c1oc2ccc(S(=O)(=O)N(C)C3CCCCC3)cc2c1C	nt	nt	nt	-4%	nt	nt
Cc1c(C(=O)Nc2nc3ccccc3[nH]2)oc2ccccc12	?	?	?	3µM*	4µM*	10µM*
Cn1nc(C(=O)Nc2nc3ccccc3[nH]2)ccc1=O	?	18%	21%	17µM*	2.2µM*	13µM*
CN(Cc1cn(C)nc1-c1cccc(Cl)c1)C1CCOCC1	0%	0%	-3%	-1%	-19%	nt
NCC1CCCCC1CC(=O)O (configuration not stated)	nt	nt	nt	nt	nt	4%
COC(=O)c1ccccc1NC(=O)CSc1nnc2cc(C)c3cc(C)cc(C)c3n12	nt	nt	nt	-14%	nt	nt
COc1ccc(NC(=O)CSc2nc3ccccc3n2CC(=O)N2CCCC(C)C2)cc1 (configuration not stated)	nt	nt	nt	0%	nt	nt
S=C(N/N=C/c1ccc2ncccc2c1)Nc1ccccc1	?	?	-8%	4.8µM*	?	?
SMILES	NPC1 prom act	ELG1 genotoxic	p53 reactivation	FLuc counter	Rab9 prom act	SMN2 splice up
O=C(CSc1ncnc2c1cnn2-c1ccccc1)Nc1ccc2c(c1)OCO2	-1%	0%	1%	-8%	-15%	-15%
O=C(Nc1ccc(CN2CCOCC2)cc1)c1ccccc1F	3.2µM*	?	?	?	?	11µM*
Nc1nc(Nc2ccccc2)nc2c1ncn2[C@@H]1O[C@H](CO)[C@H](O)[C@H]1O	nt	nt	nt	nt	nt	24%
CCN1CCc2c(sc(NC(=O)C3COc4ccccc4O3)c2C(N)=O)C1 (configuration not stated)	?	18µM*	?	-3%	?	nt
CCOC(=O)c1ccc(N=C2NC(=O)CS2)cc1	2%	5%	0%	0%	-6%	?
CCOC(=O)c1cnc2c(OC)cccc2c1Nc1cccc(O)c1	nt	nt	nt	-15%	nt	-1%
CC(C)CC(=O)Nc1cc2nn(-c3ccccc3)nc2cc1Cl	1.8µM*	4.6µM*	?	1.5µM*	1.4µM*	?
CCOc1ccc(/C=N/O)cc1	7%	?	23%	-17%	9%	18%
CC1=NNC(=S)NCCCN2CCN(CCCNC(=S)NN=C(C)C=NNC(=S)NCCCN3CCN(CCCNC(=S)NN=C1)CC3)CC2	nt	nt	nt	nt	nt	-1%[9.22 µM]
COc1cccc(NC(=O)Nc2cc(C)on2)c1	27%	8%	14%	?	23%	nt
COc1ccc(/C=C/C(=O)Nc2cccc(S(=O)(=O)NC3=NCCCCC3)c2)c(OC)c1	4%	-7%	-6%	6µM*	2%	nt
Cc1ccc2c(c1)C(c1ccncc1)=NNC(c1ccc(F)cc1)=N2	6%	5%	2%	-15%	14%	15%
O=C1OC(C(=O)Nc2ccc(Cl)c(C(F)(F)F)c2)Cc2ccccc21 (configuration not stated)	nt	nt	nt	-6%	nt	22%
CCc1ccc(C(=O)COC(=O)c2n[nH]c3ccccc23)cc1	1.8µM*	18%	?	3µM*	0.89µM*	-12%
CC(=O)c1ccc([N+](=O)[O-])c(CS(=O)(=O)c2ccc(Cl)cc2)c1	2%	0%	20%	-1%	-6%	nt
Cc1nnc2ccc(-c3ccc(NS(=O)(=O)c4ccccc4F)cc3)nn12	-6%	21µM*	-10%	1%	-5%	nt
O=C(Nc1ccc2ccccc2c1)c1onc2c1CCCC2	0.4µM*	?	33%	0.95µM*	0.56µM*	8.9µM*
O=C(O)c1ccc(-c2nnn(Cc3ccccc3F)n2)cc1	3%	5%	-2%	-4%	-3%	nt
Cc1cccc(-n2ncc3c(NC4CCCCC4)ncnc32)c1	4.5µM*	?	?	1.5µM*	2µM*	?
Cn1ccc2c(OCC(=O)Nc3cc(C(F)(F)F)ccc3Cl)cccc2c1=O	nt	nt	nt	-2%	nt	nt
COc1ccc(S(=O)(=O)NCC(c2ccco2)S(=O)(=O)c2cccs2)cc1F (configuration not stated)	nt	nt	nt	0%	nt	nt
NCc1cccc(CNc2ccc([N+](=O)[O-])cc2C(N)=O)c1	?	?	?	-2%	3.2µM*	nt
Cc1cccc2nc(COc3ccc4ccccc4c3Br)cn12	3.5µM*	?	25%	2.4µM*	3.2µM*	nt
COc1cc(/C=C/c2nc3ccccc3s2)cc(OC)c1O	7%	18µM*	?	19µM*	?	24%
